Test results published in PubChem BioAssay AID743279 (National Center for Advancing Translational Sciences (NCATS), 2014).
Out of some 360,000 compounds screened, about 17,000 (4.7%) were called active. Roughly 5% stayed inconclusive and do not appear here. This is one part of a sample in which actives are shown more often than they occur. Cut-off read from the data, not from the text of the source: active = activity change below about -50%; inconclusive = mostly about -30% to -49%; inactive = weaker than that.

Assay: qHTS for Inhibitors of Inflammasome Signaling: IL-1-beta AlphaLISA Primary Screen
Settings: THP-1 LPS/ATP IL-1B secretion, 16 h; at 57.5 µM, stronger effect = lower value
Summary of the method: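 THP-1 cells pretreated 1 hr with compounds (up to 57.5 uM final), then stimulated with LPS (250 ng/mL final) plus ATP (1.25 mM final); secreted IL-1B measured by AlphaLISA after 16 hr, decreased signal indicating inhibition.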
% is set by controls: 0 for no effect and ±100 for the full control effect.

Row | Compound | activity change
1 | O=C(NCc1ccccc1)C(c1ccc(F)cc1)N1CCN(C(=O)C2CCCO2)CC1 (stereo unspecified) | 0% (inactive)
2 | C#CCOCCOCCOCCNc1nc(N2CCN(C(=O)CCCCCCCCCCNC(=O)[C@H](CCCCN)n3cc(C)nn3)CC2)nc(N2CCN(C(=O)CCCCCCCCCCNC(=O)[C@H](CO)n3cc(CCCSC)nn3)CC2)n1 | -81.7% (active)
3 | CC(C)N=C1CCCC1C(=S)SSC(=S)C1CCCC1=NC(C)C (stereo unspecified) | -104% (active)
4 | CONC(=O)c1cc(OCC(F)(F)F)ccc1OCC(F)(F)F | -0.808% (inactive)
5 | COc1cccc(-c2sc3ccc(OC)cc3c2-c2ccc(OCCN3CCCCC3)cc2)c1 | -3.91% (inactive)
6 | Cc1ccc(OCC(O)CN2CCN(CC(O)COc3ccc(C)cc3Cl)CC2)c(Cl)c1 (stereo unspecified) | 4.54% (inactive)
7 | COc1ccc(OC)c(C2C3=C(N=c4s/c(=C\c5cccc(O)c5)c(=O)n42)c2ccccc2CC3)c1 (stereo unspecified) | -55.4% (active)
8 | COc1ccc(CSc2nnnn2-c2ccc(O)cc2)cc1F | -64.2% (active)
9 | c1ccc(Cn2nnc3c(NCC4CC4)ncnc32)cc1 | -6.22% (inactive)
10 | Cc1onc(C(=O)NCc2ccc(F)cc2)c1[N+](=O)[O-] | 10% (inactive)
11 | O=C(CSc1nnc(-c2ccncc2)n1-c1ccc(Cl)cc1)Nc1ccc(C(=O)O)cc1 | 8.71% (inactive)
12 | Cc1ccc(C(=O)N[C@H](C(=O)N2CCN(c3ncccn3)CC2)C(C)C)cc1 | -11.5% (inactive)
13 | CCc1nc(SCC(=O)NNC(=O)c2ccc(C)cc2)c2ccccc2n1 | -0.629% (inactive)
14 | CC1Cc2nc(SCC(=O)Nc3ccccc3F)n(C)c(=O)c2S1 (stereo unspecified) | 11.4% (inactive)
15 | CCCCn1c(N)c(N(CCOC)C(=O)CSCC(=O)Nc2cccc(C)c2)c(=O)[nH]c1=O | 9.86% (inactive)
16 | COC(=O)c1ccc(NCC(=O)c2ccccc2)cc1 | -20.4% (inactive)
17 | CCCNC(=O)C1(C)CCCN(C(=O)c2oc3ccccc3c2C)C1 (stereo unspecified) | 35.7% (inactive)
18 | Cc1ccc(-c2csc(C(C#N)=C(O)CN3CCN(C(=O)c4ccco4)CC3)n2)cc1 | -7.72% (inactive)
19 | c1cnc(N2CCN(c3ccc4ccccc4n3)CC2)nc1 | -50.1% (active)
20 | CC(=O)OCc1cc(=O)n(C)c(=O)n1C | 18.2% (inactive)
21 | CCOC(=O)CC(=O)CSc1nc(-c2ccccc2)cc(-c2ccc(Cl)cc2)c1C#N | 6.24% (inactive)
22 | COc1ccc(-c2nn(-c3ccccc3)cc2C(=O)Nc2nccs2)cc1OC | -52.5% (active)
23 | CCCCCCNC(=O)O[C@H]1CN(C(=O)OC(C)C)N(C(=O)OC(C)C)[C@@H]2CN(S(=O)(=O)c3ccc(C)cc3)C[C@]12O | -63.8% (active)

Row | Compound | activity change
24 | Cc1nc(-c2ccc(Cl)cc2)sc1C(=O)CBr | 0% (inactive)
25 | Cc1ccc(CNC(=O)CCNC(=O)Cn2ccc3ccccc3c2=O)cc1 | -21.6% (inactive)
26 | CCc1cccc(CC)c1N1C(=O)CC(Sc2ccccc2N)C1=O (stereo unspecified) | 17.8% (inactive)
27 | CCN(CC)S(=O)(=O)c1ccc(NC(=O)c2cccnc2Cl)c(NC(=O)c2cccnc2Cl)c1 | -102% (active)
28 | O=C(CC[C@H]1O[C@@H](n2ccc(=O)[nH]c2=O)[C@H](O)[C@@H]1O)N[C@H](Cc1ccccc1)C(=O)NCc1ccco1 | 17.1% (inactive)
29 | CCC(Oc1ccccc1)C(=O)OCC(=O)Nc1c(C)nn(-c2ccccc2)c1C (stereo unspecified) | 8.98% (inactive)
30 | Cc1cc(C(=O)CCl)c(C)n1CC1COc2ccccc2O1 (stereo unspecified) | -68.9% (active)
31 | O=C(O)C(=Cc1ccccc1[N+](=O)[O-])c1ccccc1 | 12.6% (inactive)
32 | CN(c1ccccc1)S(=O)(=O)c1cccc(NC(=O)Cc2ccc(Cl)cc2)c1 | -55.5% (active)
33 | COC(=O)COc1ccc2c(c1C)O/C(=C\c1ccco1)C2=O | -8.17% (inactive)
34 | COc1ccc(C)cc1S(=O)(=O)NC1CCCCC1 | -4.98% (inactive)
35 | CC1CN(C(=O)c2cccc(NS(=O)(=O)c3ccc(Br)cc3)c2)CC(C)O1 (stereo unspecified) | 53% (inactive)
36 | O=C(Nc1ccc2ccccc2c1)Nc1ccc2snnc2c1 | -98.9% (active)
37 | COc1cc(/C=C(/NC(=O)c2ccc(Cl)cc2Cl)C(=O)O)cc(OC)c1OC | 2.22% (inactive)
38 | COC(=O)C[C@H]1C[C@@H]2c3cc(NC(=O)Nc4ccccc4)ccc3O[C@@H]2[C@@H](CO)O1 | 9.89% (inactive)
39 | OC(CNCC1CCCO1)Cn1c2ccc(Br)cc2c2cc(Br)ccc21 (stereo unspecified) | -62.5% (active)
40 | O=C(CSc1ccc(Cl)cc1)NC1CC1 | 3.85% (inactive)
41 | CCN(CC)CCCNC(=O)Cn1cnc2sc(C)c(S(=O)(=O)N3CCN(c4ncccn4)CC3)c2c1=O | 18.1% (inactive)
42 | O=C(/C=C(O)/C=C/c1ccc(O)cc1)/C=C/c1ccc(O)cc1 | -22.4% (inactive)
43 | O=C(C[n+]1ccc2c(c1)nnn2-c1ccccc1)c1ccc(Cl)cc1 | -56.5% (active)
44 | COc1ccccc1C(=O)N(C1=NC(C)CS1)c1ccc(Cl)cc1 (stereo unspecified) | -80.7% (active)
45 | CCCCN(CCCC)C(=O)CCS(=O)(=O)c1ccc2c(c1)n(C)c(=O)c(=O)n2C | 7.06% (inactive)
46 | NC(=O)c1ncn([C@@H]2O[C@H](CN=C3NS(=O)(=O)c4ccccc43)[C@@H](O)[C@H]2O)n1 | 21.3% (inactive)

Row | Compound | activity change
47 | COc1ccc(OC)c(C(=O)NC(CC(N)=O)c2ccc(N3CCC(N4CCCCC4)CC3)c([N+](=O)[O-])c2)c1 (stereo unspecified) | 13.4% (inactive)
48 | COc1ccc(CC2(CO)CCN(Cc3cnn(C)c3)CC2)cc1 | 12.5% (inactive)
49 | CCCS(=O)(=O)C(=C1Nc2ccccc2N1)S(=O)(=O)CCC | 3.44% (inactive)
50 | COC(=O)c1ccc(CN2C(=O)C(Cc3ccccc3)ON=C2c2ncccc2C)o1 (stereo unspecified) | 0% (inactive)
51 | COc1ccc(C)cc1N(C(=O)Cn1nnc(-c2ccc(C)o2)n1)C(C(=O)NC1CCCC1)c1ccncc1 (stereo unspecified) | 7.77% (inactive)
52 | CC(=O)Nc1c2c(nn1-c1ccc(C)cc1C)CS(=O)C2 (stereo unspecified) | 13.7% (inactive)
53 | CCc1cc(=O)oc2cc(OCC(=O)N3CCCc4ccccc43)ccc12 | -60.9% (active)
54 | O=C(CCN1C(=O)c2ccncc2C1=O)Nc1cc(F)ccc1F | 36.2% (inactive)
55 | COc1cc([N+](=O)[O-])ccc1NC(=O)COC(=O)CCOc1ccc(C)cc1 | -81.7% (active)
56 | COc1cc(NC(=O)C2CCN(c3cnccn3)CC2)cc(OC)c1 | -9.18% (inactive)
57 | CCCc1nc2sc3c(c2c(=O)n1NC(=O)CCCl)CCCC3 | -96.6% (active)
58 | COc1ccc(NS(=O)(=O)c2ccc(C(=O)Nc3c(C)n(C)n(-c4ccccc4)c3=O)cc2)cc1 | -16.8% (inactive)
59 | CCN(CC)CCn1c2c(c(SCC(=O)Nc3ccc(C(C)C)cc3)nc1=O)CCC2 | 7.71% (inactive)
60 | COc1ccc(-n2cc(-c3ccccc3)c3c(=S)nc[nH]c32)cc1 | 18.8% (inactive)
61 | CCCS(=O)(=O)N1CCC(CCOc2ccccc2)(C(=O)OCC)CC1 | 30.8% (inactive)
62 | COc1ccc(-c2[nH][nH]c(=O)c2NC(=O)c2ccc([N+](=O)[O-])cc2)cc1 | 16% (inactive)
63 | CCOC(=O)c1cc(-c2sc(NC(=O)c3ccccc3)nc2C)n(-c2ccc(Br)cc2)n1 | -4.38% (inactive)
64 | O=C(Cn1ccc2cc(S(=O)(=O)N3CCCC3)ccc21)NCc1ccccc1 | 14.2% (inactive)
65 | Cc1ccnc(NC(=O)Cn2ccc([N+](=O)[O-])n2)c1 | 15.1% (inactive)
66 | Cc1cccc(C)c1NC(=O)CNC(=O)c1c(C)nn(-c2ccccc2)c1C | -13.7% (inactive)
67 | COCCSc1nnc(NC(=O)CCS(=O)(=O)Cc2ccccc2)s1 | 1.75% (inactive)
68 | Cc1ccc(-c2noc(CSc3nnc(-c4ccncc4)n3-c3ccc(F)cc3)n2)cc1 | -15.2% (inactive)
69 | Clc1ccc(CN2CCN(/N=C/c3cccnc3)CC2)cc1 | 11.9% (inactive)

Row | Compound | activity change
70 | Cc1cc(NC(=O)CSc2nccn2-c2ccc([N+](=O)[O-])cc2)no1 | 45.3% (inactive)
71 | COC(=O)[C@]12CCCCC=C1N(Cc1ccccc1)C(=O)[C@H](CC(=O)NCc1ccc(C)o1)C2 | 42.5% (inactive)
72 | O=C(C1=C[C@H](C2CC2)C[C@H](OCc2ccc(CO)cc2)O1)N1CCN(Cc2ccccc2)CC1 | -22.6% (inactive)
73 | Cc1nnc(NC(=O)CCCOc2ccccc2)s1 | 19.1% (inactive)
74 | O=C1Nc2ccccc2-n2nnnc2C1N1CCN(c2cccc(C(F)(F)F)n2)CC1 (stereo unspecified) | -29.2% (inactive)
75 | Cc1ccc2nc(SCC(=O)N3CCN(c4ccccc4)CC3)nc(=O)n2c1 | -22.4% (inactive)
76 | CCCNC(=O)CCc1c(C)nc2c(c(C)nn2-c2ccccc2)c1C | -2.57% (inactive)
77 | CC(=O)Nc1ccc(C(=O)/C=C/c2ccc[nH]2)cc1 | -9.5% (inactive)
78 | O=C(CCN1CCCCC1)Nc1ccc(F)c(F)c1 | -0.386% (inactive)
79 | COc1ccc2oc(=O)cc(-c3cc4ccccc4o3)c2c1 | -52.1% (active)
80 | CCC1(C)COC(c2ccc(OC)c(OC)c2)OC1 (stereo unspecified) | 10.5% (inactive)
81 | COc1ccc2c(CC(=O)OCC(=O)NC(N)=O)coc2c1 | 0% (inactive)
82 | Cc1cc2cc3c(cc2nc1SCC(=O)Nc1c(C)cccc1C)CCC3 | 13% (inactive)
83 | CC(C)c1nccn1S(=O)(=O)c1cc([N+](=O)[O-])ccc1Cl | 0% (inactive)
84 | O=C(Cn1nnc(N2CCCCC2)n1)c1ccc(Cl)c(Cl)c1 | -1.15% (inactive)
85 | CCOC(=O)CC1COCCN1C(=O)c1cc(COc2ccc(F)c(F)c2)on1 (stereo unspecified) | 64.4% (inactive)
86 | CCCCN1CC(COc2ccccc2)Oc2cccc(F)c2S1(=O)=O (stereo unspecified) | -1.95% (inactive)
87 | Cc1cc(=O)oc2c3c(cc(OCC(=O)NCCC(=O)N[C@@H](C)C(=O)O)c12)OC(C)(C)CC3 | -0.546% (inactive)
88 | CCC(C)CN1C(=O)CN(S(C)(=O)=O)CC1(C)C(=O)Nc1ccc2c(c1)OCCO2 (stereo unspecified) | -19.9% (inactive)
89 | Clc1ccc(-c2cc(-c3ccccn3)on2)c(Cl)c1 | 0% (inactive)
90 | C[C@@H]1CN([C@H](C)CO)S(=O)(=O)c2ccc(C#CC3CCCCC3)cc2O[C@H]1CN(C)C(=O)Cc1ccncc1 | -1.14% (inactive)
91 | O=C(C(Cl)Cl)N1CCN(c2ccccn2)CC1 | 1.16% (inactive)
